# Test results taken from the supplement of paper PMC8728848.
# The entries come from a sample that favours the strongest signals as a whole.
# B1: Surfactant Protein D (Human); Neck + Carbohydrate Recognition Domain (NCRD) (Homo sapiens) (protein)
# chain: MLLFLLSALVLLTQPLGYLEAEMKTYSHRTMPSACTLVMCSSVESGLPGRDRDGREGPRGEKGDPGLPGAAGQAGMPGQAGPVGPKGDNGSVGEPGPKGDTGPSGPPGPPGVPGPAGREGALGKQGNIGPQGKPGPKGEAGPKGEVGAPGMQGSAGARGLAGPKGERGVPGERGVPGNTGAAGSAGAMGPQGSPGARGPPGLKGDKGIPGDKGAKGESGLPDVASLRQQVEALQGQVQHLQAAFSQYKKVELFPNGQSVGEKIFKTAQFVKPFTEAQLLCTQAGGQLASPRSAAENAALQQLVVAKNEAAFLSMTDSKTEGKFTYPTGESLVYSNWAPGEPNDDGGSEDCVEIFTNGKWNDVACGEKRLVVCEF
# Assays:
# Experiment in all cases: glycan array binding signal (z-score within array); higher = stronger binding
# Conditions in all cases: glycan notation: IUPAC condensed, linker removed; mutation: R343V
# [1] = target: Fuc(a1-2)Gal(b1-4)Glc6S
# Summary of the method: (§1)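 The binding signal is a Z-score computed within each array. Data were drawn from 3228 arrays in the Consortium for Functional Glycomics database, restricted to those with a known protein sequence. Scores were averaged over arrays of the same protein sequence at different concentrations or buffers, and over linkers, and negative values can be taken as non-binding.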
# [2] = target: Fuc(a1-2)Gal(b1-4)GlcNAc(b1-3)Gal(b1-4)GlcNAc
# Summary of the method: as §1
# [3] = target: Fuc(a1-2)Gal6S(b1-4)Glc6S
# Summary of the method: as §1
# [4] = target: Fuc(a1-2)[Gal(a1-3)]Gal(b1-4)GlcNAc
# Summary of the method: as §1
# [5] = target: Fuc(a1-2)[GalNAc(a1-3)]Gal(b1-3)GlcNAc
# Summary of the method: as §1
# [6] = target: Fuc(a1-3)GlcNAc
# Summary of the method: as §1
# [7] = target: Gal(b1-3)Gal(b1-4)GlcNAc
# Summary of the method: as §1
# [8] = target: Gal(b1-3)GalNAc(b1-4)Gal(b1-4)Glc
# Summary of the method: as §1
# [9] = target: Gal(b1-3)[Fuc(a1-4)]GlcNAc(b1-3)Gal(b1-4)[Fuc(a1-3)]GlcNAc
# Summary of the method: as §1
# [10] = target: Gal(b1-3)[Neu5Ac(a2-6)]GlcNAc(b1-6)Gal(b1-4)Glc
# Summary of the method: as §1
# [11] = target: Gal(b1-4)GlcNAc(b1-6)GalNAc
# Summary of the method: as §1
# [12] = target: Gal3S(b1-4)Glc6S
# Summary of the method: as §1
# [13] = target: Gal3S6S(b1-4)GlcNAc6S
# Summary of the method: as §1
# [14] = target: GlcA(b1-6)Gal
# Summary of the method: as §1
# [15] = target: GlcNAc(b1-2)Man(a1-3)[GlcNAc(b1-2)Man(a1-6)]Man(b1-4)GlcNAc(b1-4)GlcNAc
# Summary of the method: as §1
# [16] = target: GlcNAc(b1-3)Gal(b1-3)GalNAc
# Summary of the method: as §1
# [17] = target: GlcNAc(b1-3)[GlcNAc(b1-4)][GlcNAc(b1-6)]GlcNAc
# Summary of the method: as §1
# [18] = target: GlcNAc(b1-4)Gal(b1-4)GlcNAc
# Summary of the method: as §1
# [19] = target: GlcNAc(b1-4)[GlcNAc(b1-6)]GalNAc
# Summary of the method: as §1
# [20] = target: Kdn(a2-3)Gal(b1-3)GlcNAc
# Summary of the method: as §1
# [21] = target: Man(a1-2)Man(a1-3)[Man(a1-6)]Man(a1-6)[Man(a1-2)Man(a1-3)]Man(b1-4)GlcNAc(b1-4)GlcNAc
# Summary of the method: as §1
# [22] = target: Man(a1-3)[Man(a1-6)]Man(a1-6)[Man(a1-2)Man(a1-3)]Man(b1-4)GlcNAc(b1-4)GlcNAc
# Summary of the method: as §1
# [23] = target: Man(a1-3)[Man(a1-6)]Man(a1-6)[Man(a1-3)]Man(b1-4)GlcNAc(b1-4)GlcNAc
# Summary of the method: as §1
# [24] = target: Neu5Ac(a2-3)Gal(b1-4)GlcNAc(b1-3)Gal(b1-3)GlcNAc
# Summary of the method: as §1
# [25] = target: Neu5Ac(a2-6)Gal(b1-4)GlcNAc6S
# Summary of the method: as §1
# [26] = target: Neu5Ac(a2-8)Neu5Ac(a2-3)Gal(b1-4)Glc
# Summary of the method: as §1
# [27] = target: Neu5Ac(a2-8)Neu5Ac(a2-8)Neu5Ac(a2-3)Gal(b1-4)Glc
# Summary of the method: as §1
binder,measurement,setting,value
B1,glycan array binding signal (z-score),[1],-0.514
same,glycan array binding signal (z-score),[2],1.5
same,glycan array binding signal (z-score),[3],-0.304
same,glycan array binding signal (z-score),[4],-0.508
same,glycan array binding signal (z-score),[5],-0.559
same,glycan array binding signal (z-score),[6],3.11
same,glycan array binding signal (z-score),[7],-0.562
same,glycan array binding signal (z-score),[8],-0.463
same,glycan array binding signal (z-score),[9],2.11
same,glycan array binding signal (z-score),[10],-0.498
same,glycan array binding signal (z-score),[11],-0.546
same,glycan array binding signal (z-score),[12],-0.317
same,glycan array binding signal (z-score),[13],-0.189
same,glycan array binding signal (z-score),[14],-0.463
same,glycan array binding signal (z-score),[15],3.08
same,glycan array binding signal (z-score),[16],1.72
same,glycan array binding signal (z-score),[17],3.11
same,glycan array binding signal (z-score),[18],3.13
same,glycan array binding signal (z-score),[19],2.16
same,glycan array binding signal (z-score),[20],-0.504
same,glycan array binding signal (z-score),[21],2.61
same,glycan array binding signal (z-score),[22],3.01
same,glycan array binding signal (z-score),[23],3.27
same,glycan array binding signal (z-score),[24],-0.489
same,glycan array binding signal (z-score),[25],-0.319
same,glycan array binding signal (z-score),[26],-0.47
same,glycan array binding signal (z-score),[27],-0.49
